Compound activity deposited in PubChem BioAssay by several laboratories.
Rows were chosen to be rich in hits. Some 27% of all compounds tested hit in one or more screens of this group.
CYP2C19 inh: blocks human cytochrome P450 2C19; CYP2C19 Supersomes, luciferin-H EGE luminescence, 30 min; 96,000 compounds, 21% hits; inhibition, % at 5 µM;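 active = CYP2C19 inhibition above a set limit at 5 µM in the primary screen, cut at about 50% in these data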
Target sequence (P33261 whole entry, looked up): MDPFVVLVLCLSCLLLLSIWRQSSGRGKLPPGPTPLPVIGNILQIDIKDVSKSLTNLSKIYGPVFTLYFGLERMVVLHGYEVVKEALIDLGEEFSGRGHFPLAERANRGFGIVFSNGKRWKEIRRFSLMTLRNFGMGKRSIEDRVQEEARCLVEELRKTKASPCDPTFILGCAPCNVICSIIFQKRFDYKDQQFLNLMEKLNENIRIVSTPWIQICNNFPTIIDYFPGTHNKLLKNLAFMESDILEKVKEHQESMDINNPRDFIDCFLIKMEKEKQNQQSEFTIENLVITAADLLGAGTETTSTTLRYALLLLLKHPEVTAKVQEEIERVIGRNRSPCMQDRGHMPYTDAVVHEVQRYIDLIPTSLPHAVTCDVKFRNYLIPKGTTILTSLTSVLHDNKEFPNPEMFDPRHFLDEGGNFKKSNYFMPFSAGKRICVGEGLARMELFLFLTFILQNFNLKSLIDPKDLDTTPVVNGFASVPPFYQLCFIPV
Cav32 inh: inhibitors of human Cav3.2 T-type calcium channel; Cav3.2-expressing cells, Fluo-4 calcium fluorescence FDSS; active compounds read low; AID 449739; B-score at 10 µM; 100,000 compounds, 4% hits;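 active = single-dose well whose peak fluorescence ratio is a statistical outlier from its plate by either plate-standardised score or position-corrected B-score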
CYP2C9 act: activators of human CYP2C9. P11712. recombinant CYP2C9, luciferin-H conversion, luminescence; active compounds read high; factor 1 = untreated enzyme, 0 = blocked. activation factor at 5 µM. 96,000 compounds, 1.4% hits. AID 1024;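 active = activation factor of 2 or more for CYP2C9 at a 5 µM dose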
CYP2C9 inh: blocks human cytochrome P450 2C9 | CYP2C9 Supersomes, luciferin-H conversion, luminescence | AID 777 | inhibition, % at 5 µM | 96,000 compounds, 20% hits;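 active = blocking of liver enzyme CYP2C9 beyond about 50% at 5 µM, limit read from the data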
CYP2C19 activ: activators of human cytochrome P450 2C19; recombinant CYP2C19, luciferin-H EGE luminescence; active compounds read high; 0 = fully inhibited enzyme, 1 = untreated enzyme; activation factor at 5 µM; AID 1025; 96,000 tested, under 10 active; P33261;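 active = activation factor of at least 2 at 5 µM in the primary screen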
Hits are given with their value; n = inactive; x = not tested or not shown.

SMILES	CYP2C19 inh	Cav32 inh	CYP2C9 act	CYP2C9 inh	CYP2C19 activ
C[C@H](NC(=O)NCc1cccs1)C(=O)O	n	n	n	n	n
Cc1cc(C)c2c(-n3cccc3)nn(CC#N)c2n1	n	n	n	n	n
O=C1c2ccccc2NC(c2ccc3c(c2)OCCO3)N1c1ccc2c(c1)OCCO2 (stereo unspecified)	79	n	n	94	n
Cn1c(SCC(=O)Nc2sccc2C#N)nnc1-c1ccccc1	n	n	n	n	n
Cc1cc(C)c(C#N)c(N2CCN(Cc3ccc4c(c3)OCO4)CC2)n1	n	n	n	n	n
O=C(Nc1ccccc1C(=O)N1CCOCC1)C1CCCO1 (stereo unspecified)	n	n	n	n	n
Cc1ccccc1Cc1c(C)nc2nc(SCC(=O)NCc3ccco3)nn2c1C	n	n	n	66	n
Cc1ccc2nc(/C(C#N)=C/c3cn[nH]c3-c3ccc(F)cc3)[nH]c2c1	n	n	n	n	n
CC1=C(C(=O)OC(C)C)C(c2ccc(N(C)C)cc2)C2=C(CC(C)(C)CC2=O)N1 (stereo unspecified)	n	n	n	n	n
NC(=O)CC(NC(=O)c1ccccc1)c1ccc(NC2CCCCC2)c([N+](=O)[O-])c1 (stereo unspecified)	x	n	x	x	x
CC1Cc2nc(SCC(=O)Nc3ccc(F)cc3F)n(C)c(=O)c2S1 (stereo unspecified)	n	n	n	53	n
CCc1ccc2[nH]c(=O)c(CN(Cc3ccccc3OC)C(=O)Nc3ccccc3OC)cc2c1	n	-5.2	n	93	n
O=C(/C=C/c1ccccc1)NCCc1ccccc1	x	n	x	x	x
COc1ccc(OC)c(NC(=O)C2CCCN(S(=O)(=O)c3cccc4nsnc34)C2)c1 (stereo unspecified)	67.4	n	n	n	n
O=C(Cc1cccc2ccccc12)NNC(=O)Nc1cccc(Cl)c1	56	-7.9	2.2	n	n
Cc1ccc(Nc2c([N+](=O)[O-])c(=O)n(C)c3ccccc23)cc1C	63.8	n	n	n	n
CC(C)C1C(C#N)=C(N)Oc2n[nH]c(-c3ccccc3)c21 (stereo unspecified)	x	n	x	x	x
CCN1CCCC1CNC(=O)CCc1nc(-c2ccc(C)cc2)no1 (stereo unspecified)	n	n	n	n	n
Cc1cc(=O)[nH]c2c1c(C)nn2-c1ccccc1	n	n	n	n	n
CCOC(=O)c1cnc2c(-c3ccccc3)c(C)nn2c1N	n	n	n	n	n
COc1cccc(-c2nc(CS(=O)CC(=O)NCc3ccccc3Cl)c(C)o2)c1 (stereo unspecified)	n	n	n	63.7	n
CC(=O)N1CCN(c2ccccc2NC(=O)COc2cc(C)ccc2C(C)C)CC1	90	-5.7	n	94	n
COc1ccccc1OCC(=O)Nc1oc(-c2ccccc2)c(-c2ccccc2)c1C#N	n	-6.9	n	85	n
CN(C)c1nc(SCCOC(=O)Nc2ccccc2)nc(N(C)C)n1	99	-4.7	n	68	n
Cc1ccc(SCCNC(=S)Nc2ccc(C)c(C)c2)cc1	n	-4.4	n	n	n
SMILES	CYP2C19 inh	Cav32 inh	CYP2C9 act	CYP2C9 inh	CYP2C19 activ
COC(=O)C1=C(C)NC(C)=C(C(=O)OC)C1c1ccc(OC(=O)c2ccco2)cc1	n	n	n	57	n
O=S(=O)(Nc1nc2ccccc2nc1NCc1ccco1)c1ccc(Cl)cc1	51	-4.8	n	98	n
COc1ccc(C(=O)n2nc(-c3ccccc3)nc2SC)cc1	n	n	n	n	n
Nc1nnnn1/N=C/c1ccccn1	n	n	n	n	n
Cc1cccc(-n2ncc3c(NCCc4ccc(S(N)(=O)=O)cc4)ncnc32)c1	92	x	n	96	n
COc1ccc(NC(=O)NC(C(F)(F)F)C(F)(F)F)cc1	n	n	n	n	n
Cc1c(C(=O)Nc2ccncc2)sc2nc(-c3ccc(F)cc3)cn12	n	n	n	74	n
COc1ccc(N(C(=O)Nc2ccc(Cl)cc2)C2=NCCC2)cc1	n	n	n	54	n
CCc1ccc(NS(=O)(=O)c2cccs2)cc1	56	n	n	67	n
COc1ccc2c(CC(=O)OCC(=O)NC(=O)c3cccn3C)coc2c1	n	n	n	n	n
COc1ccc(NC(=O)CSc2ccc3c(c2)OCCO3)cc1OC	n	n	n	64.2	n
CNC(=O)Nc1ccc2snnc2c1	n	n	n	n	n
CCc1ccc2[nH]c(=O)c(C(c3nnnn3CC3CCCO3)N3CCN4CCCC4C3)cc2c1 (stereo unspecified)	n	n	n	n	n
CC(C)(C)NS(=O)(=O)c1ccc(-c2csnn2)s1	93	n	n	n	n
O=C(Nc1ccc2c(c1)OCO2)C1CCN(C(=O)c2cccs2)CC1	n	n	n	n	n
COc1ccc(CCN(Cc2cc3cc(C)cc(C)c3nc2Cl)C(=O)C2CC2)cc1	n	x	n	n	n
Cc1ccc(C(=O)/C=C/c2ccc3c(c2)OCO3)o1	54	n	n	n	n
CCCNC(=O)Cn1cnc2sc(C(=O)Nc3cc(OC)c(OC)c(OC)c3)c(C)c2c1=O	n	n	n	n	n
CC(C)(C)c1nn(-c2ccccc2)c2[nH]c(=O)c(CNc3ccc4c(c3)OCCO4)cc12	n	n	n	n	n
CN(C)/C=N/c1cc(=O)n(C)c(=O)n1Cc1ccccc1	x	n	x	x	x
Cc1cc2nc(CCN(C(=S)NCC(C)C)C3CCCC3)[nH]c2cc1C	n	-4.3	n	n	n
CC(C)Nc1nnc(SCC(=O)c2c(N)n(Cc3ccccc3)c(=O)n(C)c2=O)s1	n	x	n	58	n
Cc1ccc(-c2csc3ncnc(N4CCN(C(=O)c5ccccc5)CC4)c23)cc1	73	n	n	79	n
COc1cc(C2Nc3ccccc3C(=O)N2c2ccc3c(c2)OCCO3)ccc1OCC(C)C (stereo unspecified)	70	n	n	99	n
COC(=O)c1ccccc1NC(=O)N1c2ccccc2CC1C (stereo unspecified)	n	n	n	n	n
SMILES	CYP2C19 inh	Cav32 inh	CYP2C9 act	CYP2C9 inh	CYP2C19 activ
C=CCn1c(SCn2nnc3ccccc3c2=O)nnc1C1CCCCC1	97.6	n	n	n	n
Cc1ccc(S(=O)(=O)N2CCCCC2C(=O)N2CCN(C)CC2)cc1 (stereo unspecified)	n	n	n	n	n
Cc1cc2n(n1)SC(Nc1cc(Cl)ccc1Cl)N2 (stereo unspecified)	x	n	x	x	x
O=C(NCCc1ccccc1)C1CCCN1C(=O)Nc1ccc(F)cc1 (stereo unspecified)	n	n	n	n	n
NCCCC[C@@H](C(=O)N1CCNCC1)n1cc([C@@H](N)CO)nn1	x	n	x	x	x
O=C1C(c2ccc(F)cc2)N(CC2COc3ccccc3O2)C(=O)CN1C1CCCCC1 (stereo unspecified)	n	n	n	n	n
Cn1c(-c2c(N)n(CCc3ccccc3)c3nc4ccccc4nc23)nc2ccccc21	58.2	n	n	100.3	n
COc1cc(S(=O)(=O)N(Cc2ccc(C)cc2)Cc2ccco2)ccc1-n1cnnn1	63.6	n	n	53.1	n
O=C(c1cc(-c2ccco2)on1)N1CCN(C(c2ccccc2)c2ccccc2)CC1	n	n	n	n	n
O=C(NCCSc1ccccc1)c1ccccc1	84	n	n	n	n
CC(C)CCNC(=O)CN(Cc1cccs1)C(=O)CCC(=O)Nc1nccs1	n	n	n	n	n
Cn1c(=O)c2c(nc(CN3CCC(C(N)=O)CC3)n2Cc2c(Cl)cccc2Cl)n(C)c1=O	n	n	n	68	n
